# “And” between values parts separate entries of the source, which are not always exact repeats. Equal values may be shown once. The source made the active and inactive calls.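 The calls were made as follows, unless noted: active = thallium flux through the channel raised or lowered by more than 3 SD from vehicle-only wells, actives on both sides; inactive = the rest.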
# Experiments:
# [1] = signal quenchers or enhancers, Cy5 substrate/SSB – biochemical, NIH Clinical Collection, E. coli SSB, artefact control for HCV NS3 helicase inhibitor project (AID 743268; call rule not given here); details: Cy5-oligo bound E. coli SSB, fluorescence interference
# [2] = test system: Hepatitis C virus NS3 helicase; experiment: blockers of NS3h binding to DNA – biochemical, fluorescence polarization, NIH Clinical Collection, primary screen (AID 743270; call rule not given here); details: NS3 helicase binding to Cy5-dT15 DNA, stronger effect = higher value, concentration not given here
# [3] = biological target: Single-stranded DNA-binding protein (Escherichia coli (strain K12)) (UniProt P0AGE0); experiment: SSB-ssDNA binding inhibitors – biochemical, fluorescence polarization, NIH Clinical Collection, counter-screen for HCV NS3 helicase inhibitor project (AID 743271; in the data active = inhibition above about 28%); details: E. coli SSB-DNA binding, stronger effect = higher value, concentration not given here
# [4] = compounds distorting NS3 helicase fluorescence signal – biochemical, NIH Clinical Collection, artefact control for HCV NS3 helicase inhibitor project (AID 743272; call rule not given here;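 also: HCV NS3 helicase with a Cy5 labelled single stranded DNA probe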); details: fluorescence interference counterscreen, HCV NS3 helicase assay; stronger effect = lower value
# [5] = biological target: 6-phosphogluconate dehydrogenase, decarboxylating (Homo sapiens) (UniProt P52209); experiment: inhibition of human phosphogluconate dehydrogenase – biochemical, recombinant enzyme, NADPH absorbance, primary screen (AID 1159550;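 active = at least 20% inhibition of 6-phosphogluconate dehydrogenase activity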); details: recombinant 6PGD, NADPH absorbance 341 nm; at 10 µM; stronger effect = higher value
# Sequence of 6-phosphogluconate dehydrogenase, decarboxylating (Homo sapiens) (P52209 whole entry, looked up): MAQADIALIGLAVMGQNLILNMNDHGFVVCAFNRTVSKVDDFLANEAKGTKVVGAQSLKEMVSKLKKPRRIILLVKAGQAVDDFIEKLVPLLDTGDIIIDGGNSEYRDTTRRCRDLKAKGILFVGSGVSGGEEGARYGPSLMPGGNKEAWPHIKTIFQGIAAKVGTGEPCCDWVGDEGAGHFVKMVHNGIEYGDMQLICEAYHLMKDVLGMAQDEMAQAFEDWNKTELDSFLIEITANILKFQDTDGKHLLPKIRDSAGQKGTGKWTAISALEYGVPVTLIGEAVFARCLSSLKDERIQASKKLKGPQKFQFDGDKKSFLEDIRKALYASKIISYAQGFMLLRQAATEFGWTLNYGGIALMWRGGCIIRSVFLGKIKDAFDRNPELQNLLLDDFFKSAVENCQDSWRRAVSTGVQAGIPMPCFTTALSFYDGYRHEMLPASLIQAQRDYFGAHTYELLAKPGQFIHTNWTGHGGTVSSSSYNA
# [6] = modulation of C. elegans fzo-1 (AID 1259413; call rule not given here;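 also: fzo-1 mutant C. elegans worms in liquid wells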); details: C. elegans fzo-1 modulator screen, mean read-out; stronger effect = higher value
# [7] = EMT-state selective cytotoxicity in co-culture – imaging, PC-3E GFP, TEM4-18 mCherry, primary screen (AID 1345086;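 active = compounds killing one labelled cell type while sparing the other, by normalised counts and ratio limits, not self-fluorescent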;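 as to all read-outs here: cells exposed to compound for 72 h before imaging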;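 as to red/green cell ratio (normalised): normalised mesenchymal count divided by normalised epithelial count so high means epithelial killing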); details: PC-3E GFP / TEM4-18 mCherry co-culture, imaging cell counts, at 1 µM; for red/green cell ratio (normalised): actives lie on both sides, counts scaled to control wells, 1 = unselective
# [8] = MELAS cybrid and Rieske KO viability enhancers – cell-based, MELAS cybrids, Rieske KO mouse fibroblasts, CellTiter-Glo, primary screen (AID 1508586;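 active = mean z-score across replicates of 1.96 or higher in either the MELAS or the Rieske mutant cell line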;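 also: z relative to plate mean and SD of compound and empty wells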); details: low glucose
# [9] = test system: F380Y; experiment: BK channel mutant inhibitors and activators – cell-based, U2OS BacMam, thallium flux, beta subunits, selectivity assay, profiling panel (AID 1259406); details: U2OS BacMam BK variants, at 30 µM;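 also: initial slope of Thallos dye fluorescence rise after thallium is added; log ratio against the mean of 0.3% DMSO vehicle wells on the same plate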
# [10] = test system: F380Y/beta1; experiment: as above; details: U2OS BacMam BK variants, at 30 µM
# [11] = test system: F380Y/beta2Delta; experiment: as above; details: U2OS BacMam BK variants, at 30 µM
# [12] = test system: F380Y/beta4; experiment: as above; details: U2OS BacMam BK variants, at 30 µM
# [13] = biological target: Calcium-activated potassium channel subunit alpha-1 (Homo sapiens) + Leucine-rich repeat-containing protein 26 (Homo sapiens) (UniProt Q12791+Q2I0M4); experiment: as above; details: U2OS BacMam BK variants, F380Y/Slo1WT/gamma1, at 30 µM
# Sequence of Calcium-activated potassium channel subunit alpha-1 (Homo sapiens) + Leucine-rich repeat-containing protein 26 (Homo sapiens) (Q2I0M4 whole entry, looked up, one chain of several): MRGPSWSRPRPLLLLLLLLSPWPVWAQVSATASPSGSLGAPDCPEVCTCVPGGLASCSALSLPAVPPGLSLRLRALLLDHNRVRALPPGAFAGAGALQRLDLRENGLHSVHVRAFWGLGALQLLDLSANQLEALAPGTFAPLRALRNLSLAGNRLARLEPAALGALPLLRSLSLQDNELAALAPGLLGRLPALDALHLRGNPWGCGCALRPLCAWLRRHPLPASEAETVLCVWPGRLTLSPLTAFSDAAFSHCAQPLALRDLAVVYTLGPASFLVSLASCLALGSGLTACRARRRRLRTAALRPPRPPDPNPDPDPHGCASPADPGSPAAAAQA
# [14] = test system: R275C; experiment: as above; details: U2OS BacMam BK variants, at 30 µM
# [15] = test system: R275C/beta1; experiment: as above; details: U2OS BacMam BK variants, at 30 µM
# [16] = test system: R275C/beta2Delta; experiment: as above; details: U2OS BacMam BK variants, at 30 µM
# [17] = viability loss with induced miR-34 in A549 – imaging, A549 dox-inducible miR-34, nuclei and caspase counts, primary screen (AID 1347080;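 active = compounds whose cell count with miR-34 switched on is under 0.7 times the count with it off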); details: A549 miR-34 inducible, Hoechst nuclei count, 48 h
# [18] = biological target: Mitogen-activated protein kinase 7 (Homo sapiens) (UniProt Q13164); experiment: Gal4-ERK5 driven luciferase induction – cell-based, HTS, primary screen (AID 1508626;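 active = luciferase signal above three times the same-plate solvent-only control wells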;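 also: luciferase driven by Gal4-ERK5 fusion binding five Gal4 sites before minimal TATA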); details: HeLa Gal4-ERK5 transactivation, 18 h, at 5 µM, stronger effect = higher value
# Sequence of Mitogen-activated protein kinase 7 (Homo sapiens) (Q13164 whole entry, looked up, the tested form may be a part): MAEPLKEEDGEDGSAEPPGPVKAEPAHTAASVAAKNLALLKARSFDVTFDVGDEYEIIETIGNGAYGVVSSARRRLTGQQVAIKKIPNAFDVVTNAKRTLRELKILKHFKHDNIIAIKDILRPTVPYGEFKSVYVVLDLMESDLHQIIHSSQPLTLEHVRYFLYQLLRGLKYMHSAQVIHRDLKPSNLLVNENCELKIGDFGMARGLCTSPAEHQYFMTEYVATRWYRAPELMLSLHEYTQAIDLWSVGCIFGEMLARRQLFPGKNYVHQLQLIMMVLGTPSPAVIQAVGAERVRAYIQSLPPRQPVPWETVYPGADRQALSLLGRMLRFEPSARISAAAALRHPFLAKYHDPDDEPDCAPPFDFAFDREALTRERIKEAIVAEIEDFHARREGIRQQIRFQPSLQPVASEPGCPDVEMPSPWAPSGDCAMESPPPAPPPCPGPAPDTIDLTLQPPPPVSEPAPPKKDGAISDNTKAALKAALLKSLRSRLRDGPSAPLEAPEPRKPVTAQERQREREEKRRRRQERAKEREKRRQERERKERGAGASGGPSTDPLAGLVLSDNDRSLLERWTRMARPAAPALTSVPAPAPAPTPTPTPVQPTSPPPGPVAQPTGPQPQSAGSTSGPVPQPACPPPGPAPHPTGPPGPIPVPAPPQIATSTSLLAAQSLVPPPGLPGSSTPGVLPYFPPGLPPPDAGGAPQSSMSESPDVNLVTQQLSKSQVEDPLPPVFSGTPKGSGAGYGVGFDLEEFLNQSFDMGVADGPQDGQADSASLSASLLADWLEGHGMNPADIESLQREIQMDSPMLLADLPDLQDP
# [19] = P. berghei load reduction in hepatocytes – cell-based, HepG2, luciferase luminescence, HepG2 viability, primary screen (AID 624349; in the data active = parasite load remaining mostly below about 12%, no sharp cut-off; inactive = mostly above about 10%;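 also: 100% = mean of DMSO negative control wells on the same plate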); details: P. berghei liver stage in HepG2, luciferase luminescence, concentration not given here; parasite load remaining: stronger effect = lower value; viability: measured here: HepG2 viability without parasites
# [20] = measured here: epithelial PC-3E GFP cell survival
# [21] = measured here: mesenchymal TEM4-18 mCherry cell survival
# [22] = MELAS cybrid survival, CellTiter-Glo 48 h, stronger effect = higher value
# [23] = Rieske KO mouse fibroblast survival, CellTiter-Glo 72 h
# [24] = stronger effect = lower value, cell number ratio, induced over uninduced
# [25] = measured here: relative caspase fold change +Dox/-Dox
# [26] = measured here: total cells with miR-34 induction, stronger effect = lower value
# [27] = measured here: total cells without miR-34 induction
compound,measurement,setting,value
CNCCC(Oc1ccc(C(F)(F)F)cc1)c1ccccc1 (stereo unspecified),fluorescence ratio,[1],1.04 (inactive)
same,inhibition,[2],-2.27% (inactive)
same,inhibition,[3],-2.76% (inactive)
same,fluorescence ratio,[4],1.03 (inactive)
same,inhibition,[5],19% (inactive)
same,mean signal,[6],190 (inactive)
same,red/green cell ratio (normalised),[7],1 (inactive)
same,normalised cell number,[7]; [20],1.16
same,normalised cell number,[7]; [21],1.15
same,z-score,[8]; [22],1.26 (inactive) and -0.395 (inactive) and -0.285 (inactive)
same,z-score,[8]; [23],-2.64 and 0.201 and 0.197
same,log fold change Tl+ flux,[9],0.129 (active)
same,log fold change Tl+ flux,[10],0.157 (active)
same,log fold change Tl+ flux,[11],0.189 (active)
same,log fold change Tl+ flux,[12],0.225 (active)
same,log fold change Tl+ flux,[13],0.0464 (inactive)
same,log fold change Tl+ flux,[14],-0.0214 (inactive)
same,log fold change Tl+ flux,[15],0.297 (active)
same,log fold change Tl+ flux,[16],0.0608 (inactive)
COc1cc2c(cc1-c1coc3c4c(c(OC)cc3c1=O)OC(C)(C)C=C4)OCO2,inhibition,[5],8.44% (inactive)
C[C@]12CC[C@@H]3c4ccc(OC(=O)CCC(=O)O)cc4CC[C@H]3[C@@H]1CCC2=O,inhibition,[5],5.64% (inactive)
CC(=O)[C@H]1CC[C@H]2[C@@H]3CC(=O)C4=CC(=O)CC[C@]4(C)[C@H]3CC[C@]12C,inhibition,[5],-2.73% (inactive)
C[C@H]1COc2c(N3CCN(C)CC3)c(F)cc3c(=O)c(C(=O)O)cn1c23,fluorescence ratio,[1],1.03 (inactive)
same,inhibition,[2],-3.56% (inactive)
same,inhibition,[3],-3.95% (inactive)
same,fluorescence ratio,[4],1 (inactive)
same,inhibition,[5],0.836% (inactive)
same,mean signal,[6],274 (inactive)
same,red/green cell ratio (normalised),[7],1.01 (inactive)
same,normalised cell number,[7]; [20],1.12
same,normalised cell number,[7]; [21],1.13
same,fold change,[17]; [24],0.893 (inactive) and 0.857 (inactive)
same,fold change,[17]; [25],6.58 and 0.734
same,cell count,[17]; [26],11000 and 8630
same,cell count,[17]; [27],12300 and 10100
same,z-score,[8]; [22],-0.0762 (inactive)
same,z-score,[8]; [23],-0.528
same,luciferase signal,[18],296 AU (inactive)
same,log fold change Tl+ flux,[9],-0.012 (inactive)
same,log fold change Tl+ flux,[10],0.0152 (inactive)
same,log fold change Tl+ flux,[11],0.0117 (inactive)
same,log fold change Tl+ flux,[12],-0.0339 (inactive)
same,log fold change Tl+ flux,[13],0.00221 (inactive)
same,log fold change Tl+ flux,[14],-0.0297 (inactive)
same,log fold change Tl+ flux,[15],0.0187 (inactive)
same,log fold change Tl+ flux,[16],-0.00628 (inactive)
CC1=C(/C=C/C(C)=C/C=C/C(C)=C\C(=O)O)C(C)(C)CCC1,fluorescence ratio,[1],1.01 (inactive)
same,inhibition,[2],0.45% (inactive)
same,inhibition,[3],-1.24% (inactive)
same,fluorescence ratio,[4],0.99 (inactive)
same,inhibition,[5],16.8% (inactive)
same,mean signal,[6],236 (inactive)
same,red/green cell ratio (normalised),[7],1.29 (inactive)
same,normalised cell number,[7]; [20],0.91
same,normalised cell number,[7]; [21],1.18
same,z-score,[8]; [22],-0.17 (inactive)
same,z-score,[8]; [23],-0.281
same,luciferase signal,[18],48 AU (inactive)
same,log fold change Tl+ flux,[9],-0.00963 (inactive)
same,log fold change Tl+ flux,[10],-0.0325 (inactive)
same,log fold change Tl+ flux,[11],0.000191 (inactive)
same,log fold change Tl+ flux,[12],-0.0711 (inactive)
same,log fold change Tl+ flux,[13],-0.0907 (active)
same,log fold change Tl+ flux,[14],-0.0306 (inactive)
same,log fold change Tl+ flux,[15],-0.0172 (inactive)
same,log fold change Tl+ flux,[16],0.0302 (inactive)
COc1ccc(C[C@H](N)C(=O)N[C@H]2[C@@H](O)[C@H](n3cnc4c(N(C)C)ncnc43)O[C@@H]2CO)cc1,parasite load remaining,[19],-0.025% (inactive) and -0.34% (inactive)
same,viability,[19],17.9% and 1%
same,inhibition,[5],-10.2% (inactive)
same,fold change,[17]; [24],1.03 (inactive) and 1.04 (inactive)
same,fold change,[17]; [25],1.77 and 0.862
same,cell count,[17]; [26],1000 and 950
same,cell count,[17]; [27],976 and 910
same,z-score,[8]; [22],0.777 (inactive)
same,z-score,[8]; [23],-0.707
same,luciferase signal,[18],244 AU (inactive)
CC[C@H]1OC(=O)[C@H](C)[C@@H](O[C@H]2C[C@@](C)(OC)[C@@H](O)[C@H](C)O2)[C@H](C)[C@@H](O[C@@H]2O[C@H](C)C[C@H](N(C)C)[C@H]2O)[C@](C)(OC)C[C@@H](C)C(=O)[C@H](C)[C@@H](O)[C@]1(C)O,fluorescence ratio,[1],1.06 (inactive)
same,inhibition,[2],-0.4% (inactive)
same,inhibition,[3],-3.18% (inactive)
same,fluorescence ratio,[4],0.99 (inactive)
same,inhibition,[5],2.59% (inactive)
same,mean signal,[6],229 (inactive)
same,red/green cell ratio (normalised),[7],0.75 (inactive)
same,normalised cell number,[7]; [20],1.39
same,normalised cell number,[7]; [21],1.04
same,fold change,[17]; [24],0.89 (inactive) and 0.856 (inactive)
same,fold change,[17]; [25],4.5 and 0.962
same,cell count,[17]; [26],11300 and 8870
same,cell count,[17]; [27],12700 and 10400
same,z-score,[8]; [22],-0.605 (inactive) and -0.357 (inactive)
same,z-score,[8]; [23],-0.647 and -0.657
same,luciferase signal,[18],44 AU (inactive)
same,log fold change Tl+ flux,[9],0.0307 (inactive)
same,log fold change Tl+ flux,[10],0.0264 (inactive)
same,log fold change Tl+ flux,[11],-0.0353 (inactive)
same,log fold change Tl+ flux,[12],0.00789 (inactive)
same,log fold change Tl+ flux,[13],-0.0843 (inactive)
same,log fold change Tl+ flux,[14],-0.104 (inactive)
same,log fold change Tl+ flux,[15],-0.0277 (inactive)
same,log fold change Tl+ flux,[16],0.033 (inactive)
COc1c(C(C)C)oc2cc3oc(=O)ccc3cc12,inhibition,[5],2.98% (inactive)

# Source: PubChem BioAssay
